# NSD2 inh = NSD2 (human) methyltransferase inhibition; inhibition, % at 12.5 µM; NSD2-SET H3K36me1 DELFIA fluorescence, biochemical; O96028; AID 624260; 44,000 tested, 0.07% active; in the data active = inhibition above about 54%, passing the limit was not always enough;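 also: inhibitors reduce the monomethyl H3K36 fluorescence signal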
# * = called active by the depositor; i = inactive. This is one part of a sample in which hits are shown more often than they occur.
SMILES,NSD2 inh
O=C(NO)c1cccc(C(=O)N/N=C/c2cccc(O)c2O)c1,16
C[C@H]1CN([C@@H](C)CO)C(=O)Cc2cc(N(C)C)ccc2O[C@@H]1CN(C)Cc1ccccc1,1
CC(CC[C@]1(C)C2CCC=C(CO)[C@]2(C)CC[C@H]1C)CC(=O)O (some centres not stated),-1
O=C(CCc1ccc(O)cc1)c1ccc(O[C@@H]2O[C@H](CO)[C@H](O)[C@H](O)[C@H]2O)cc1O,15
CC1=CC(=O)CC2C1(C)CCC(C)C2(C)CCC(C)CC(=O)O (configuration not stated),8
O=C(C[C@@H]1C[C@@H]2c3cc(NC(=O)C4CCC4)ccc3O[C@@H]2[C@@H](CO)O1)NCc1ccc(-c2ccccc2)cc1,6
C[C@@H]1CCCCO[C@@H](CN(C)Cc2ccc(C(F)(F)F)cc2)[C@H](C)CN([C@H](C)CO)C(=O)c2cc(NC(=O)c3ccccc3)ccc2O1,i
C/C=C/c1cnc2c(c1)C(=O)N([C@@H](C)CO)C[C@@H](C)[C@@H](CN(C)C(=O)Nc1cccc(OC)c1)O2,-3
Cc1noc(C)c1NC(=O)Nc1ccc2c(c1)CC(=O)N([C@@H](C)CO)C[C@H](C)[C@@H](CN(C)C(=O)NC1CCCCC1)O2,1
COc1c(-c2ccc(O)cc2)oc2cc(O)cc(O)c2c1=O,-2
C[C@H]1CN([C@@H](C)CO)C(=O)CCCn2cc(nn2)CO[C@H]1CN(C)C(=O)Nc1ccccc1,6
CCC(=O)N(C)C[C@@H]1Oc2ncc(-c3cccc(OC)c3)cc2C(=O)N([C@@H](C)CO)C[C@@H]1C,20
C[C@@H]1O[C@@H](O[C@@H]2[C@@H](O)[C@H](O[C@@H]3[C@@H](O)[C@@H](O)[C@H](O[C@H]4[C@H](OC(=O)[C@]56CCC(C)(C)C[C@H]5C5=CCC7[C@@]8(C)C[C@H](O)[C@H](O[C@@H]9O[C@H](C(=O)O)[C@@H](O)[C@H](O)[C@H]9O)[C@@](C)(CO)C8[C@H](O)C[C@@]7(C)[C@]5(C)C[C@H]6O)O[C@@H](CO)[C@@H]4O)O[C@H]3C)OC[C@H]2O)[C@H](O)[C@H](O)[C@H]1O (some centres not stated),74*
COc1cc(C(=O)OCC2(O)COC(OCC3OC(Oc4c(OC)cc(CO)cc4OC)C(O)C(O)C3O)C2O)cc(OC)c1O (configuration not stated),20
O=c1c(O[C@@H]2O[C@H](CO)[C@H](O)[C@H](O)[C@H]2O)c(-c2ccc(O)cc2)oc2cc(O)cc(O)c12,0
O=c1c(O[C@@H]2OC[C@H](O)[C@H](O)[C@H]2O)c(-c2ccc(O)cc2)oc2cc(O)cc(O)c12,72*
C[C@H](CO)N1C[C@H](C)[C@@H](CN(C)S(=O)(=O)c2cccs2)Oc2c(NC(=O)Nc3ccc4c(c3)OCO4)cccc2C1=O,-1
CC(=O)O[C@@H]1CC2C(C)(C)C(=O)C3OC3[C@]2(C)C2CC[C@@]3(C)[C@H](c4ccoc4)OC(=O)C4OC43[C@@]21C (some centres not stated),-2
COCCOC(=O)N1C(=O)[C@@]2(c3cc(C#CCNC(N)=O)ccc31)[C@H](c1ccc(OCCO)cc1)N1[C@H](c3ccccc3)[C@H](c3ccccc3)OC(=O)[C@H]1[C@@H]2C(=O)NC[C@H](O)c1ccccc1,2
CC(C)NC(=O)N(C)C[C@H]1Oc2c(NC(=O)c3cnccn3)cccc2C(=O)N([C@@H](C)CO)C[C@@H]1C,-1
O=C(O)CCCCCCC(=O)N/N=C/CCC1CCCCC1,2
CNC[C@H]1Oc2ccc(N(C)C)cc2C(=O)N([C@H](C)CO)C[C@@H]1C,-1
CC(=O)Nc1nccc(-c2cc(-c3cccc(C(F)(F)F)c3)no2)n1,0
C[C@@H]1CCCCO[C@H](CN(C)S(=O)(=O)c2cn(C)cn2)[C@H](C)CN([C@@H](C)CO)C(=O)c2cc(NS(=O)(=O)c3cn(C)cn3)ccc2O1,1
CN(C)CC(=O)N[C@H]1C=C[C@@H](CC(=O)NCc2ccccc2F)O[C@H]1CO,2
SMILES,NSD2 inh
COc1ccc(-c2ccc3c(c2)O[C@H](CN(C)CC2CC2)[C@H](C)CN([C@@H](C)CO)S3(=O)=O)cc1,2
COc1cc(/C=C/C(=O)O[C@@H]2C[C@@](O)(C(=O)O)C[C@@H](O)[C@@H]2O)ccc1O,12
O=C(NO)c1cccc(C(=O)N/N=C/c2ccc(O)c(O)c2O)c1,63*
C[C@H](CO)N1C[C@H](C)[C@H](CN(C)C(=O)NC2CCCCC2)OCCCC[C@H](C)Oc2ccc(NC(=O)CCCN(C)C)cc2C1=O,-8
C[C@H]1CN([C@@H](C)CO)C(=O)c2cc(C#CCN(C)C)cnc2O[C@@H]1CN(C)Cc1ccncc1,6
C[C@@H]1CN([C@@H](C)CO)C(=O)c2cc(NS(=O)(=O)c3cccs3)ccc2O[C@H]1CN(C)S(=O)(=O)c1cn(C)cn1,3
CC(C)NC(=O)Nc1ccc2c(c1)CC(=O)N([C@@H](C)CO)C[C@@H](C)[C@H](CN(C)S(=O)(=O)c1ccc(F)cc1)O2,2
C[C@@H]1CN([C@@H](C)CO)S(=O)(=O)c2ccc(-c3cccc(C#N)c3)cc2O[C@@H]1CN(C)C(=O)c1cccnc1,-14
